# Test results from paper PMC4081100, “A DNA-binding-site landscape and regulatory network analysis for NAC transcription factors in Arabidopsis thaliana”.
# How the values were obtained:
# Assay in all cases: universal protein binding microarray (PBM); transcription factors of Arabidopsis thaliana; high values mean tight binding
# GST-NTL6(1-168) = GST-NTL6(1-168) (Arabidopsis thaliana, UniProt Q9SCK6 1-168); conditions: protein: recombinant; tags: GST; chain copies: 2; dsDNA, one strand shown
# Outline: (§1)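 For zinc-finger proteins, zinc acetate was added while GST-tagged NAC-domain, full-length or DNA-binding-domain proteins were induced in cells. Purification used glutathione–Sepharose 4B, and quantification used A280 or anti-GST western blot. Custom all-10-mer Agilent 4 × 180K arrays, made double-stranded by primer extension, each received a protein at 200 to 500 nM final in duplicate. Scoring covered gapped and ungapped 8-mers, with binding given as the normalised enrichment score (E-score).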
# GST-ATAF1 NAC domain = target: T1, GST-ATAF1 NAC domain (Arabidopsis thaliana, UniProt Q39013 7-158); conditions: protein: recombinant; tags: GST; chain copies: 2; dsDNA, one strand shown
# T1 sequence: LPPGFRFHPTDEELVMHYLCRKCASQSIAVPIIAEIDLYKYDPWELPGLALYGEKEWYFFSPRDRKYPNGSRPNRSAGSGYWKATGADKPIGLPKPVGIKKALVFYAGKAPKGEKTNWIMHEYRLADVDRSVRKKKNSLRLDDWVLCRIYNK
# Outline: as §1
# [1] = target: T2, GST-ANAC092(1-285) full length (Arabidopsis thaliana, UniProt Q9FKA0 1-285); conditions: protein: recombinant; tags: GST; chain copies: 2; dsDNA, one strand shown
# T2 sequence: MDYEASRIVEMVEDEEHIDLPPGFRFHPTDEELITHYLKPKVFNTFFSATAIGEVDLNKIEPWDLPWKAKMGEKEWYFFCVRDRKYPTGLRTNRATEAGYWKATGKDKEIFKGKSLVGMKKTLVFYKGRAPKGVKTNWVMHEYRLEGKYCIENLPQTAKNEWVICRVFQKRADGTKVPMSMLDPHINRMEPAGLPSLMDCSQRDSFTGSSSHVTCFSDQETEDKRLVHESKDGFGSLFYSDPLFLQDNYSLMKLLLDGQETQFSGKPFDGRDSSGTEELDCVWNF
# Outline: as §1
# GST-SND1(1-203) = target: T3, GST-SND1(1-203) (Arabidopsis thaliana, UniProt Q9LPI7 1-203); conditions: protein: recombinant; tags: GST; chain copies: 2; dsDNA, one strand shown
# T3 sequence: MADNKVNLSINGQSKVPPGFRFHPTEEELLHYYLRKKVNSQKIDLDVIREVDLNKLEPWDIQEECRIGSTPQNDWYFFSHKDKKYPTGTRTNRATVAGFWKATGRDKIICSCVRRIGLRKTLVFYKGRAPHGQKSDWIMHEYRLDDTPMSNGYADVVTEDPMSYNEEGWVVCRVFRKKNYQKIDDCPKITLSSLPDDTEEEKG
# Outline: as §1
# GST-WRKY1(266-371) = GST-WRKY1(266-371) (Arabidopsis thaliana, UniProt Q9SI37 266-371); conditions: protein: recombinant; tags: GST; dsDNA, one strand shown
# Outline: as §1
# GST-NTL8 NAC domain = target: T4, GST-NTL8 NAC domain (Arabidopsis thaliana, UniProt Q9XIN7 14-156); conditions: protein: recombinant; tags: GST; chain copies: 2; dsDNA, one strand shown
# T4 sequence: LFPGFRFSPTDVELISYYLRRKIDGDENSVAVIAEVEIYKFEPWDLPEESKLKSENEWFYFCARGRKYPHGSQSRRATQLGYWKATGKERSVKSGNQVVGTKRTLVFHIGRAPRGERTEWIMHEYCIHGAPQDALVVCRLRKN
# Outline: as §1
# GST-ANAC092(1-176) = target: T5, GST-ANAC092(1-176) (Arabidopsis thaliana, UniProt Q9FKA0 1-176); conditions: protein: recombinant; tags: GST; chain copies: 2; dsDNA, one strand shown
# T5 sequence: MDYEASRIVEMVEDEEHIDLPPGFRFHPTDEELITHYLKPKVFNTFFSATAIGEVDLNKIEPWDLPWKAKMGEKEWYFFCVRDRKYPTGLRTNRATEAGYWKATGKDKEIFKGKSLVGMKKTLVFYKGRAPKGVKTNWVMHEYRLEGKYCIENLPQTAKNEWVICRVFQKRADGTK
# Outline: as §1
# GST-ANAC019 NAC domain = target: T6, GST-ANAC019 NAC domain (Arabidopsis thaliana, UniProt Q9C932 14-162); conditions: protein: recombinant; tags: GST; chain copies: 2; dsDNA, one strand shown
# T6 sequence: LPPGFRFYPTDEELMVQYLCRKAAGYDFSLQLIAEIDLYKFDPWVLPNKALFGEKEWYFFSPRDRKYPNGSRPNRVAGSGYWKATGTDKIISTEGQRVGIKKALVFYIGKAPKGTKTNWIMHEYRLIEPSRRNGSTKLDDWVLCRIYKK
# Outline: as §1
# GST-ANAC055(1-171) = target: T7, GST-ANAC055(1-171) (Arabidopsis thaliana, UniProt Q9LDY8 1-171); conditions: protein: recombinant; tags: GST; chain copies: 2; dsDNA, one strand shown
# T7 sequence: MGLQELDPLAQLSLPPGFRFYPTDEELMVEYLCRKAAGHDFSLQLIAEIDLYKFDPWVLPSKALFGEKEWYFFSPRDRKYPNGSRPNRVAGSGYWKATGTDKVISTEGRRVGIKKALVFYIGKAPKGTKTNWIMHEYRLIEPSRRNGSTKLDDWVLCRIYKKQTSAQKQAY
# Outline: as §1
# GST-NST2(1-184) = target: T8, GST-NST2(1-184) (Arabidopsis thaliana, UniProt Q9M274 1-184); conditions: protein: recombinant; tags: GST; chain copies: 2; dsDNA, one strand shown
# T8 sequence: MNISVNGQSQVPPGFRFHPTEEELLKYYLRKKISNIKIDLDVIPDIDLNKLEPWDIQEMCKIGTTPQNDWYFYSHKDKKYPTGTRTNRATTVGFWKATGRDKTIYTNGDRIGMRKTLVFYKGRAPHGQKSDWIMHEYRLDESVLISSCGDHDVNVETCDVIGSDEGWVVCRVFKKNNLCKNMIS
# Outline: as §1
# GST-NAP(1-166) = target: T9, GST-NAP(1-166) (Arabidopsis thaliana, UniProt O49255 1-166); conditions: protein: recombinant; tags: GST; chain copies: 2; dsDNA, one strand shown
# T9 sequence: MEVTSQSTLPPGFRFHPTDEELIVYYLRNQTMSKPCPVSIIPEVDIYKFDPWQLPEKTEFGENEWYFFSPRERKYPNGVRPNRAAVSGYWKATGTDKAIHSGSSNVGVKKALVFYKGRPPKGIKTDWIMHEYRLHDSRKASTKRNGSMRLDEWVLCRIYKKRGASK
# Outline: as §1
# Sequence of GST-NTL6(1-168) (Q9SCK6 1-168): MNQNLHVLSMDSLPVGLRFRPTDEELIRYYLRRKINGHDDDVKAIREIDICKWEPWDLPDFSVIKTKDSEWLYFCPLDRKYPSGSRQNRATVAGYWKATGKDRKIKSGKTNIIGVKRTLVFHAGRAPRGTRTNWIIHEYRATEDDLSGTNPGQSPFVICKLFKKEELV
# Sequence of GST-WRKY1(266-371) (Q9SI37 266-371): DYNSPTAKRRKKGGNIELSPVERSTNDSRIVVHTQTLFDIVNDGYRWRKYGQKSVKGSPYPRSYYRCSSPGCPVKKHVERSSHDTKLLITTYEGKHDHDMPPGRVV
sequence,measurement,setting,value
AAGTCAAT,binding signal,GST-NTL6(1-168),0.118 E-score
same,binding signal,GST-ATAF1 NAC domain,0.126 E-score
same,binding signal,[1],0.119 E-score
same,binding signal,GST-SND1(1-203),0.0507 E-score
same,binding signal,GST-WRKY1(266-371),0.481 E-score
ACTGACCT,binding signal,GST-NTL8 NAC domain,0.109 E-score
same,binding signal,GST-SND1(1-203),0.0503 E-score
same,binding signal,GST-WRKY1(266-371),0.407 E-score
AGGGAAAG,binding signal,GST-ANAC092(1-176),0.0861 E-score
same,binding signal,GST-NTL6(1-168),0.115 E-score
same,binding signal,GST-ANAC019 NAC domain,0.129 E-score
same,binding signal,GST-NTL8 NAC domain,0.473 E-score
same,binding signal,GST-SND1(1-203),0.114 E-score
TAAAGTCA,binding signal,GST-ATAF1 NAC domain,0.0969 E-score
same,binding signal,[1],0.0547 E-score
same,binding signal,GST-SND1(1-203),0.0751 E-score
same,binding signal,GST-WRKY1(266-371),0.465 E-score
AAAGTCAA,binding signal,GST-NTL6(1-168),0.0854 E-score
same,binding signal,GST-ANAC055(1-171),0.0717 E-score
same,binding signal,GST-ATAF1 NAC domain,0.118 E-score
same,binding signal,GST-NST2(1-184),0.0787 E-score
same,binding signal,GST-SND1(1-203),0.118 E-score
same,binding signal,GST-WRKY1(266-371),0.49 E-score
AGGAAAGG,binding signal,GST-ANAC092(1-176),0.0968 E-score
same,binding signal,GST-NTL6(1-168),0.0725 E-score
same,binding signal,GST-ANAC019 NAC domain,0.0699 E-score
same,binding signal,GST-NST2(1-184),0.064 E-score
same,binding signal,GST-NTL8 NAC domain,0.44 E-score
same,binding signal,GST-SND1(1-203),0.136 E-score
CTTAGTCA,binding signal,GST-NTL6(1-168),0.243 E-score
same,binding signal,GST-ATAF1 NAC domain,0.101 E-score
same,binding signal,GST-NTL8 NAC domain,0.091 E-score
same,binding signal,GST-SND1(1-203),0.118 E-score
same,binding signal,GST-WRKY1(266-371),0.424 E-score
CTTTGACC,binding signal,GST-ANAC092(1-176),0.051 E-score
same,binding signal,GST-SND1(1-203),0.0526 E-score
same,binding signal,GST-WRKY1(266-371),0.488 E-score
GAGTTGAC,binding signal,GST-ANAC019 NAC domain,0.0811 E-score
same,binding signal,GST-NST2(1-184),0.102 E-score
same,binding signal,GST-SND1(1-203),0.0621 E-score
same,binding signal,GST-WRKY1(266-371),0.476 E-score
TCAAGTCA,binding signal,GST-ANAC055(1-171),0.0629 E-score
same,binding signal,GST-ATAF1 NAC domain,0.0801 E-score
same,binding signal,[1],0.196 E-score
same,binding signal,GST-NST2(1-184),0.057 E-score
same,binding signal,GST-SND1(1-203),0.171 E-score
same,binding signal,GST-WRKY1(266-371),0.453 E-score
GTCAAGAA,binding signal,GST-ANAC092(1-176),0.0716 E-score
same,binding signal,GST-ANAC055(1-171),0.0615 E-score
same,binding signal,GST-ATAF1 NAC domain,0.114 E-score
same,binding signal,[1],0.124 E-score
same,binding signal,GST-NAP(1-166),0.0595 E-score
same,binding signal,GST-NST2(1-184),0.0986 E-score
same,binding signal,GST-SND1(1-203),0.052 E-score
same,binding signal,GST-WRKY1(266-371),0.436 E-score
AAGTCAAG,binding signal,GST-NTL6(1-168),0.113 E-score
same,binding signal,GST-ATAF1 NAC domain,0.0757 E-score
same,binding signal,[1],0.14 E-score
same,binding signal,GST-NST2(1-184),0.0657 E-score
same,binding signal,GST-SND1(1-203),0.0903 E-score
same,binding signal,GST-WRKY1(266-371),0.479 E-score
CTGACTTC,binding signal,GST-ANAC019 NAC domain,0.0546 E-score
same,binding signal,GST-NTL8 NAC domain,0.113 E-score
same,binding signal,GST-SND1(1-203),0.0589 E-score
same,binding signal,GST-WRKY1(266-371),0.412 E-score
GTCAAGCA,binding signal,[1],0.106 E-score
same,binding signal,GST-SND1(1-203),0.0699 E-score
same,binding signal,GST-WRKY1(266-371),0.44 E-score
GCGTCAAC,binding signal,GST-ANAC092(1-176),0.119 E-score
same,binding signal,GST-ANAC019 NAC domain,0.0778 E-score
same,binding signal,[1],0.109 E-score
same,binding signal,GST-NST2(1-184),0.0734 E-score
same,binding signal,GST-SND1(1-203),0.192 E-score
same,binding signal,GST-WRKY1(266-371),0.443 E-score
GTCAGTCA,binding signal,[1],0.1 E-score
same,binding signal,GST-SND1(1-203),0.0958 E-score
same,binding signal,GST-WRKY1(266-371),0.426 E-score
GCTTTCCC,binding signal,GST-ANAC092(1-176),0.124 E-score
same,binding signal,GST-NTL6(1-168),0.142 E-score
same,binding signal,GST-ANAC019 NAC domain,0.0714 E-score
same,binding signal,[1],0.117 E-score
same,binding signal,GST-NTL8 NAC domain,0.423 E-score
same,binding signal,GST-SND1(1-203),0.0912 E-score
GAAGTAAC,binding signal,GST-ANAC092(1-176),0.249 E-score
same,binding signal,GST-NTL6(1-168),0.381 E-score
same,binding signal,GST-ANAC055(1-171),0.106 E-score
same,binding signal,GST-ATAF1 NAC domain,0.0921 E-score
same,binding signal,[1],0.325 E-score
same,binding signal,GST-NST2(1-184),0.301 E-score
same,binding signal,GST-NTL8 NAC domain,0.413 E-score
same,binding signal,GST-SND1(1-203),0.333 E-score
